From PubChem BioAssay (NCATS)
Results filed as inconclusive are left out. The source made the active and inactive calls. The call rests on the fitted dose curve; in most records, active means well fitted curve in the direction sought with a large enough effect; inconclusive means small, poorly fitted or top-dose-only effect, or another doubt; inactive means no such curve, though single readings can be large; an effect the other way counts as inactive or inconclusive.

Key:
[1] = qHTS for Hypoxia signaling pathway (HIF-1) agonists against the NCATS CANVASS Library (AID 1347375)
Outline: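 Beta-lactamase reporter under HRE control in ME-180 cells; compounds (11-point qHTS series) added after 5 hrs plating, then 17 hrs at 37C. FRET substrate read after 2 hr; same-well CellTiter-Glo luminescence gave viability and normalization.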

[2] = 10-beta competent E. coli microbial cell viability qHTS against the NCATS CANVASS Library (AID 1347376)
Outline: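 Read-out: BacTiter-Glo ATP luminescence, taken 20 min after reagent addition. Beforehand, 10-beta competent E. coli at 0.2 OD had been incubated overnight at 37C with compounds at 11 concentrations.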

[3] = DH5-alpha competent E. coli microbial cell viability qHTS against the NCATS CANVASS Library (AID 1347377)
Outline: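 Bacterial viability as ATP-dependent luminescence (BacTiter-Glo), read after overnight 37 °C exposure of DH5-alpha competent E. coli to compounds in 11-point titration.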

[4] = qHTS for H2AX Agonists against the NCATS CANVASS Library (AID 1347378)
Outline: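 CHO-K1 cells (1000/well, overnight at 37C) exposed to compounds at several concentrations for 3 hr at 37C, 0.76% DMSO final. Lysates read by TR-FRET (phospho-H2AX S139 Eu-cryptate antibody / H2AX-d2 antibody) after 24 hr at room temperature; 665/615 nm ratio.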

[5] = qHTS for Inflammasome Signaling Inhibitors: IL-1-beta AlphaLISA screen against the NCATS CANVASS Library (AID 1347379)
Excerpt: Natural products and their derivatives continue to be wellsprings of nascent therapeutic potential. However, many laboratories have limited resources for biological evaluation, leaving their previously isolated or synthesized compounds largely or completely untested. To address this issue, the Canvass library of natural products was assembled (https://tripod.nih.gov/canvass), in collaboration with academic and industry researchers, for quantitative high-throughput screening (qHTS) across a diverse set of cell-based and biochemical assays. […] The library was formatted into 1536-well plates and evaluated in 50 qHTS (in an 11-pnt concentration series) bioassays with broad scope of disease-relevant mechanisms. The resulting data set from 50 different assays was then systematically analyzed to identify overall trends and specific natural products with interesting biological activities. […]
IL-1-beta qHTS protocol: Three microliters containing 3000 THP-1 cells were dispensed into the wells of solid, white, tissue culture treated Greiner 1,536-well plates. […] The AlphaLISA signal was read by a PerkinElmer EnVision plate reader with an ultrasensitive luminescence detector and 1536 Plate HTS AlphaScreen aperture (excitation of 680nm and emission of 615nm).

[6] = qHTS for Antimalaria activity screened against the NCATS CANVASS Library (AID 1347380)
Outline: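 SYBR Green fluorescence at 485/535 nm was read 18 hr after lysis. This followed a 72 hr incubation at 37C in 5% O2, 5% CO2 of Dd2-infected erythrocytes (0.3% parasitemia, 2.5% final hematocrit) with compounds titrated over 11 concentrations.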

[7] = Inflammasome Signaling qHTS Counterscreen: IL-1-beta AlphaLISA counterscreen against the NCATS CANVASS Library (AID 1347381)
Outline: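 Purified IL-1-beta (4 pg/well) + compound, 11-pt conc. series; acceptor beads 6 ug/mL + biotin-Ab 0.6 nM final, 1 h RT; SA-donor 24 ug/ml final, 30 min dark RT; read ex 680/em 615.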

[8] = Cytotoxicity qHTS for assessment of Hepg2 cells membrane integrity screened against the NCATS CANVASS Library (AID 1347387)
Outline: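 Membrane damage quantified as fluorescent LDH-release signal (ex 560, em 590 nm) in HepG2 cells treated 5 hr at 37C. qHTS format, 11 concentrations spanning 0.59 nM - 46 uM final, cells plated at 2000 per well the night before.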

[9] = qHTS assay for small molecule disruptors of mitochondrial membrane potential screened against the NCATS CANVASS Library (AID 1347389)
Outline: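 Mitochondrial membrane potential in HepG2: 1 h compound treatment (11-point concentration series), 30 min m-MPI dye at 37C, then dual fluorescence of J-aggregates (ex 540/em 590) and monomers (ex 490/em 535); lower red/green ratio indicates depolarization.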

[10] = Secretion counterscreen for inhibitors of the SERCaMP assay screened against the NCATS CANVASS Library (AID 1347390)
Excerpt: Natural products and their derivatives continue to be wellsprings of nascent therapeutic potential. However, many laboratories have limited resources for biological evaluation, leaving their previously isolated or synthesized compounds largely or completely untested. To address this issue, the Canvass library of natural products was assembled (https://tripod.nih.gov/canvass), in collaboration with academic and industry researchers, for quantitative high-throughput screening (qHTS) across a diverse set of cell-based and biochemical assays. The pure (>85% purity by liquid chromatography/mass spectrometry [LC/MS]) Canvass library of 346 natural products were submitted by 45 academic laboratories and companies around the world. We collected pure natural products to circumvent deconvolution and structure elucidation due to time and resource limitations. The library was formatted into 1536-well plates and evaluated in 50 qHTS (in an 11-pnt concentration series) bioassays with broad scope of disease-relevant mechanisms. The resulting data set from 50 different assays was then systematically analyzed to identify overall trends and specific natural products with interesting biological activities. […]
SERCaMP secretion assay protocol: 1. […] Luminescence signal was obtained via the ViewLux plate reader (Perkin Elmer) using the clear emission filter and 1x binning, 5 seconds exposure settings.

Measured: outcome

CN(C)CCc1c[nH]c2ccccc12
inactive: [1] | [2] | [3] | [4] | [5] | [6] | [7] | [8] | [9] | [10]
